Data as given in the supplement of paper PMC10849652.
The full data set covers some 7,900 targets. This sample favours those with a hit. About 0.6% of all pairs of compound and target were hits.

Each target was assayed with Cc1cc(Nc2cc(N3CCN(C)CC3)nc(Sc3ccc(NC(=O)C4CC4)cc3)n2)n[nH]1 [tozasertib] (assay: log2 fold change, soluble protein after heating vs DMSO (PISA); higher = thermal stabilisation; K562 cells, 10 uM, 30 min; active = over 0.2 and 3.5 SD of the protein, either way, in both replicates (recomputed)).
Outline: (§1)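 Aliquots of K562 cells (2×10^6 cells/mL) treated with 10 μM compound for 30 min were heated for 3 min over 48°C-58°C. After pooling and extraction in PBS with 0.5% NP-40 at 4°C, soluble protein from a 21,000xg, 90 min spin was quantified by TMTpro 16plex LC-MS/MS with channel sums equalised. Thermal stability is expressed against control samples, from duplicates, as a log2 fold change.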

Chain of UniProt P16152 (P16152 whole entry, looked up): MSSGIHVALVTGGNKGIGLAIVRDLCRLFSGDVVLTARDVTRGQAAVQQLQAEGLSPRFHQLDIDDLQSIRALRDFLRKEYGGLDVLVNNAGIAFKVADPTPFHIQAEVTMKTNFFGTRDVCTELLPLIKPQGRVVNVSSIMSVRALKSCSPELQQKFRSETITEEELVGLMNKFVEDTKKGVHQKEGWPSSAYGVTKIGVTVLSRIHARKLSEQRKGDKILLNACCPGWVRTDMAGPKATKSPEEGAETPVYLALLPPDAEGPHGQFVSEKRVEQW
Chain of UniProt Q96RR4 (Q96RR4 whole entry, looked up): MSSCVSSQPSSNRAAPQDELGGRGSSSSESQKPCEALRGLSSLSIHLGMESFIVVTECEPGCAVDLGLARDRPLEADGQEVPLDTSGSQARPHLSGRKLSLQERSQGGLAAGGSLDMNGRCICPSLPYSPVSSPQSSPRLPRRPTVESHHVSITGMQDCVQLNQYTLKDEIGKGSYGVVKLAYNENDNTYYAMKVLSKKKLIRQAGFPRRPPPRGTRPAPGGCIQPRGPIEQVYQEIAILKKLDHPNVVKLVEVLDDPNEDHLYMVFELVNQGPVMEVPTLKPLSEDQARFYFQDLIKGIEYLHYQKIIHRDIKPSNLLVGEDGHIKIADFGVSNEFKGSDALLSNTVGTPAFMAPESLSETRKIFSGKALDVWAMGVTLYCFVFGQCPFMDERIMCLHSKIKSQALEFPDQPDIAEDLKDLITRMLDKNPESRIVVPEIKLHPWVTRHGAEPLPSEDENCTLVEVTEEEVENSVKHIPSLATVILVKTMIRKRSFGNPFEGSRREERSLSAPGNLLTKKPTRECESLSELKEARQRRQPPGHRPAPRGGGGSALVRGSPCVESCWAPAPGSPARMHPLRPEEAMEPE
Chain of UniProt Q5JTJ3 (Q5JTJ3 whole entry, looked up): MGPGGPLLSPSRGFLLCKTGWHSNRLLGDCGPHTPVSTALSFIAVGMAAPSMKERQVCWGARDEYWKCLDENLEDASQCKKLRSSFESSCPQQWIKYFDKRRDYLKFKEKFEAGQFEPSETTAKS
Chain of UniProt P50750 (P50750 whole entry, looked up): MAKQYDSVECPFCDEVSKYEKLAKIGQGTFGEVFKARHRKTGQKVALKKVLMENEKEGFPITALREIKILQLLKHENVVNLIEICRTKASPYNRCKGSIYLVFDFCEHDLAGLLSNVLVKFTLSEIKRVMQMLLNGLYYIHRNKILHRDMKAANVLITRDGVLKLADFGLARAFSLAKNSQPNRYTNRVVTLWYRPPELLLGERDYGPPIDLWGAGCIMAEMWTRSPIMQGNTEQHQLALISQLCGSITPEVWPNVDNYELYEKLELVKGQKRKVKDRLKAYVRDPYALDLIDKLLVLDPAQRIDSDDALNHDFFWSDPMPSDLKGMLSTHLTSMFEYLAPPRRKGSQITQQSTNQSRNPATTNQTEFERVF
Chain of UniProt P51790 (P51790 whole entry, looked up): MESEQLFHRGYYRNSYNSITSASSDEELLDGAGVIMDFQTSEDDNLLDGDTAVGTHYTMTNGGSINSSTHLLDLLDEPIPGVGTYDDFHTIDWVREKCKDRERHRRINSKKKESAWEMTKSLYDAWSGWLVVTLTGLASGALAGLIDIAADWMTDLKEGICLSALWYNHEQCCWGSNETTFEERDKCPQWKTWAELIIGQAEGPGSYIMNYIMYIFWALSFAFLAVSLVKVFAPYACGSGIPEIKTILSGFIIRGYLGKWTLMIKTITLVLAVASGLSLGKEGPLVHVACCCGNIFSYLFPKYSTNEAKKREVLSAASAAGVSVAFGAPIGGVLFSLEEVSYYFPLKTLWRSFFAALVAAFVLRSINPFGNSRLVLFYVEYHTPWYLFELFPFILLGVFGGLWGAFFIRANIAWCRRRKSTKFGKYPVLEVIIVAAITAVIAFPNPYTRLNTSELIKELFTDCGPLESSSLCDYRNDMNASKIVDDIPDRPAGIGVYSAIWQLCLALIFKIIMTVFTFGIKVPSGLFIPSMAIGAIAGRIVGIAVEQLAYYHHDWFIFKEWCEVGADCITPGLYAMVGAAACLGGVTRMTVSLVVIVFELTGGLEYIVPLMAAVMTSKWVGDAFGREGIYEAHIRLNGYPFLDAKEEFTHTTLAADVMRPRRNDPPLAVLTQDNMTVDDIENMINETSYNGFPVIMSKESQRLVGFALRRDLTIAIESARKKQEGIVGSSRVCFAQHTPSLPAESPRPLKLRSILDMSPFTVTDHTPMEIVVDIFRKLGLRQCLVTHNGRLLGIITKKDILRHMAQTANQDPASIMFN
Chain of UniProt Q16740 (Q16740 whole entry, looked up): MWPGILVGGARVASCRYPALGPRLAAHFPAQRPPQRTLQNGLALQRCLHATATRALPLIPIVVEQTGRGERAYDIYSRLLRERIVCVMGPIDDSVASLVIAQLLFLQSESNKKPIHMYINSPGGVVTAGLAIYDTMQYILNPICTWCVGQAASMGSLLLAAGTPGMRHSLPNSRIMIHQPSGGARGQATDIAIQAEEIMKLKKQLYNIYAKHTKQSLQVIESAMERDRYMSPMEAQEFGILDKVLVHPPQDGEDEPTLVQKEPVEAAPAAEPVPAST
Chain of UniProt Q96KP4 (Q96KP4 whole entry, looked up): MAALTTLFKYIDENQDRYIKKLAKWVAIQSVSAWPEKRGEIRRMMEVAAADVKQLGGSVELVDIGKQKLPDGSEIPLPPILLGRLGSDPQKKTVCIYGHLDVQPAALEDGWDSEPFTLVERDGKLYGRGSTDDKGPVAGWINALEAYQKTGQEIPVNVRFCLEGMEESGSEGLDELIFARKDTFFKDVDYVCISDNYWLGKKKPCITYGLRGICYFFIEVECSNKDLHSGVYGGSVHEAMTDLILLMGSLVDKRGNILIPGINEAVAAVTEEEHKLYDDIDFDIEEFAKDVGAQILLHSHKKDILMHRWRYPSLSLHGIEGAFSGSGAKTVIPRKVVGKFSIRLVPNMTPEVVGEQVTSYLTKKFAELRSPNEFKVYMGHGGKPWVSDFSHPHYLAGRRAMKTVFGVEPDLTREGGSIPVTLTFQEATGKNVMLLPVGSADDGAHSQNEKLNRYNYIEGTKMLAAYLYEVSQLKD
Chain of UniProt P60033 (P60033 whole entry, looked up): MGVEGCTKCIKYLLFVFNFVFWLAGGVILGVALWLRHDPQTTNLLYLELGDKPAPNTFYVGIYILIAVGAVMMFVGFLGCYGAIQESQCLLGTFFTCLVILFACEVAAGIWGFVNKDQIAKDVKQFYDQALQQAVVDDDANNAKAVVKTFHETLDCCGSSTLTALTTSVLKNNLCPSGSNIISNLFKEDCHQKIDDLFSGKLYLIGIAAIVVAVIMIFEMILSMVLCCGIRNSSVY
Chain of UniProt Q9HAW4 (Q9HAW4 whole entry, looked up): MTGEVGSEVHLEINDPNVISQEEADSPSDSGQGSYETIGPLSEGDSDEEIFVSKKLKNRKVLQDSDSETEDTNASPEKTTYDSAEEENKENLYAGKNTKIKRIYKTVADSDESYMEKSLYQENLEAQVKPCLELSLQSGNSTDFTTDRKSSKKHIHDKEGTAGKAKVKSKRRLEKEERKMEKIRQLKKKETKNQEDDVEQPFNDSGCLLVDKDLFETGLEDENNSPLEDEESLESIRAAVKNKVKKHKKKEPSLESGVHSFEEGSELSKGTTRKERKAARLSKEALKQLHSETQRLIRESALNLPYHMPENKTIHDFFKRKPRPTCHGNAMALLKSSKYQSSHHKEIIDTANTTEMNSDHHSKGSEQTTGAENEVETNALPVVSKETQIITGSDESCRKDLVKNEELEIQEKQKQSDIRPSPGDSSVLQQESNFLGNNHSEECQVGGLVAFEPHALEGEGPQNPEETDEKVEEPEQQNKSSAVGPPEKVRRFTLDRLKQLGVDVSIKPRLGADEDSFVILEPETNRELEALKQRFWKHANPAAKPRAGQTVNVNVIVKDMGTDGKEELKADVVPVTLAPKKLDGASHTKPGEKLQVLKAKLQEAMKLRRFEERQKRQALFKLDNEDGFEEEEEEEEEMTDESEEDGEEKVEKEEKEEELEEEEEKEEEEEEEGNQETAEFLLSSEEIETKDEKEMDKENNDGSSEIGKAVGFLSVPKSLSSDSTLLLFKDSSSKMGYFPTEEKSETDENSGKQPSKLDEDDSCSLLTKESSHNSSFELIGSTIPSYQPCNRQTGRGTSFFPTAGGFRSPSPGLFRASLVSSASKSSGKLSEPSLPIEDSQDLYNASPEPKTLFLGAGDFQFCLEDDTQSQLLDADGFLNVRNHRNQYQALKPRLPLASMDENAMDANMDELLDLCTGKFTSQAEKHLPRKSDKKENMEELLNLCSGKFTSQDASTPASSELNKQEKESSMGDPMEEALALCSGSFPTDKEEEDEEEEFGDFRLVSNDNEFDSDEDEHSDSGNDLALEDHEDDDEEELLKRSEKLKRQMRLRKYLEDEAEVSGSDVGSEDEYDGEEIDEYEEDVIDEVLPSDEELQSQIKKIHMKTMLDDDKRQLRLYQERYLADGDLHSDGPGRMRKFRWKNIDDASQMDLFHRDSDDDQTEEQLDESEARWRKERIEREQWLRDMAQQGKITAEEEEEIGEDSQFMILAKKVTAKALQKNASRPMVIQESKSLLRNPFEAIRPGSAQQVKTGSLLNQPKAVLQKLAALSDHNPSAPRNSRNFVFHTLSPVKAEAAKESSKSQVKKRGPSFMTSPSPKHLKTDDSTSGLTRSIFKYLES
Chain of UniProt Q13137 (Q13137 whole entry, looked up): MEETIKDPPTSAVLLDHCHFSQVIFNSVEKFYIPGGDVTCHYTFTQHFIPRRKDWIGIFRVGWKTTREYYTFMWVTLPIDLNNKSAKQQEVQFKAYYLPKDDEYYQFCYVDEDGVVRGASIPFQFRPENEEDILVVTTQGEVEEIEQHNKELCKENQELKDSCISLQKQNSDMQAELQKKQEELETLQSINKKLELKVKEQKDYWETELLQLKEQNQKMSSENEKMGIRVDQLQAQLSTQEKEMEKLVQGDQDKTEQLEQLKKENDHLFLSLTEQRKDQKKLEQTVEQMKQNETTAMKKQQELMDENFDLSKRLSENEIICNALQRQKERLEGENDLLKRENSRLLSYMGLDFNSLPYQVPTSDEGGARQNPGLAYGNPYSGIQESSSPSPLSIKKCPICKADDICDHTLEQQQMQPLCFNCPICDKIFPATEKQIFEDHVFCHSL

log2 fold change, inactive:
C9orf64 (UniProt Q5T6V5) -0.012
CELF2 isoform 3 (UniProt O95319) -0.054
CAMSAP1 isoform 3 (UniProt Q5T5Y3) -0.04
CNOT4 isoform 6 (UniProt O95628) -0.009
CSTF2 (UniProt P33240) 0.033
CBX5 (UniProt P45973) -0.01
CHD3 isoform 3 (UniProt Q12873) 0.23
CCDC9 (UniProt Q9Y3X0) -0.083
CHERP (UniProt Q8IWX8) 0.08
COQ9 (UniProt O75208) 0.009
CPQ (UniProt Q9Y646) 0.004
CD81 (UniProt P60033) -0.007
CDK6 (UniProt Q00534) 0.001
CHMP4C (UniProt Q96CF2) -0.024
CHAC2 (UniProt Q8WUX2) 0.059
CSNK2B (UniProt P67870) 0.006
CBR1 (UniProt P16152) -0.025
CRKL (UniProt P46109) -0.357
CHD4 isoform 2 (UniProt Q14839) 0.233
COA6 isoform 2 (UniProt Q5JTJ3) 0.109
CNDP2 (UniProt Q96KP4) -0.02
CETN2 (UniProt P41208) -0.01
CAMKK2 (UniProt Q96RR4) 0.15
CKS1B (UniProt P61024) 0.02
CHEK1 (UniProt O14757) -0.023
CLPP (UniProt Q16740) -0.02
CDK9 isoform 2 (UniProt P50750) -0.031
CHAMP1 (UniProt Q96JM3) 0.045
CCDC167 (UniProt Q9P0B6) -0.121
CALCOCO2 isoform 4 (UniProt Q13137) 0.115
CPSF3 (UniProt Q9UKF6) 0.117
CLASP2 isoform 3 (UniProt O75122) -0.06
CLSPN (UniProt Q9HAW4) 0.049
COMMD2 (UniProt Q86X83) 0.082
CLCN3 (UniProt P51790) 0.04
CCNK isoform 4 (UniProt O75909) 0.157

What follows are targets tested with Cc1cc(SCc2sc(-c3ccc(C(F)(F)F)cc3)nc2C)ccc1OCC(=O)O in the same assay as above.
Outline: as §1

log2 fold change, inactive:
C9orf64 (UniProt Q5T6V5) 0.097
CELF2 isoform 3 (UniProt O95319) 0.102
CAMSAP1 isoform 3 (UniProt Q5T5Y3) 0.02
CNOT4 isoform 6 (UniProt O95628) 0.014
CSTF2 (UniProt P33240) -0.011
CBX5 (UniProt P45973) 0.059
CHD3 isoform 3 (UniProt Q12873) 0.14
CCDC9 (UniProt Q9Y3X0) -0.012
CHERP (UniProt Q8IWX8) 0.138
COQ9 (UniProt O75208) 0.032
CPQ (UniProt Q9Y646) -0.058
CD81 (UniProt P60033) -0.084
CDK6 (UniProt Q00534) -0.012
CHMP4C (UniProt Q96CF2) 0.03
CHAC2 (UniProt Q8WUX2) 0.008
CSNK2B (UniProt P67870) -0.005
CBR1 (UniProt P16152) -0.024
CRKL (UniProt P46109) 0.012
CHD4 isoform 2 (UniProt Q14839) 0.186
COA6 isoform 2 (UniProt Q5JTJ3) 0.159
CNDP2 (UniProt Q96KP4) 0.015
CETN2 (UniProt P41208) -0.135
CAMKK2 (UniProt Q96RR4) 0
CKS1B (UniProt P61024) -0.093
CHEK1 (UniProt O14757) 0.008
CLPP (UniProt Q16740) 0.017
CDK9 isoform 2 (UniProt P50750) 0.03
CHAMP1 (UniProt Q96JM3) -0.049
CCDC167 (UniProt Q9P0B6) -0.214
CALCOCO2 isoform 4 (UniProt Q13137) -0.037
CPSF3 (UniProt Q9UKF6) 0.031
CLASP2 isoform 3 (UniProt O75122) 0.074
CLSPN (UniProt Q9HAW4) -0.104
COMMD2 (UniProt Q86X83) -0.018
CLCN3 (UniProt P51790) -0.006
CCNK isoform 4 (UniProt O75909) 0.016
